# According to PubChem BioAssay (NCI):
# This is part of a sample that, as a whole, favours compounds with a hit. Of some 83,000 tested, about 20% had one in any assay.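 Step 1: grow cells in 96-well plates. Step 2: add test compound at a single concentration. Step 3: incubate 48 h. Step 4: record percent growth.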 Active and inactive are the calls of the source. Rule for the calls: active = growth percent below 10; inactive = the rest.
# Test system: NCI-H226 lung
# Assay: NCI-60 one-dose screen, 48 h (100 = growth as untreated, 0 = no growth, -100 = all killed)
# Details: 10 µM unless noted
row,SMILES,growth
1,COC(=O)[C@]12CC[C@@H](C)[C@H](C)[C@@H]1C1=CC[C@@H]3[C@@]4(C)C(C=O)=C[C@@](C)(COC(=O)c5ccco5)C4=CC[C@@]3(C)[C@]1(C)CC2,19.1% (inactive)
2,Nc1n[nH]c2cc(F)c([C@@H]3Nc4c(F)cc5[nH]ncc5c4[C@H]4C5CCC(C5)[C@@H]34)cc12 (some centres not stated),46.3% (inactive)
3,CC1(c2ccccc2)NC(=O)N(NC(=O)CSc2nc(-c3cccs3)nc3ccccc23)C1=O (configuration not stated),91.1% (inactive)
4,CC(C)C(=O)Nc1n[nH]c2cc(-c3cccc(NS(=O)(=O)C4CC4)c3)ccc12,60% (inactive)
5,COc1c(CCC[P+](c2ccccc2)(c2ccccc2)c2ccccc2)cc2c(c1OC)OCO2,27% (inactive)
6,CN(C)CC1=NC2SC=C(c3ccccc3)C2C(=O)N1CC#N (configuration not stated),85.5% (inactive)
7,Cc1cc(C)c2c(-c3nnc(N)s3)cc(=O)oc2c1,100% (inactive)
8,C[C@]12CC[C@@H]3c4cc(OC(F)F)c(O)cc4CC[C@H]3[C@@H]1CC[C@@H]2OS(N)(=O)=O,57.4% (inactive)
9,NC(=S)Nc1cccc(O)c1,96.9% (inactive)
10,O=C(Nc1ccc(-n2cc(-c3ccncc3)c(-c3ccc(Cl)c(O)c3)n2)cc1)N1CCOCC1,103% (inactive)
11,COc1ccc(-c2cc(-c3cc(OC)c(OC)c(OC)c3)c(C#N)c(N3CCOCC3)n2)cc1O,108% (inactive)
12,COC(=O)CCC1=C(C)C2=NC1=CC1=NC(=CC3=NC(=Cc4[nH]c(/c(=C(/C)O)c4C)=C2)C(C(C)=O)=C3C)C(C)=C1CCC(=O)OC,83.9% (inactive)
